25 compounds from PubChem BioAssay can be followed below.

The test system of the assay is Fibrinogen (Alexa647-labelled). In words: Alexa647-fibrinogen binding to printed small molecules – biochemical, small-molecule microarray, 635/667 nm fluorescence, artefact control for SMM control-protein annotation, profiling panel (AID 1131).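 Note: z-score merges 667 nm fluorescence with per-spot signal-to-noise over triplicate slides.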 Particulars: fibrinogen-A647 binding fluorescence, higher = more signal.
For `Cc1ccc(S(=O)(=O)N[C@@H]2COC(=O)[C@H](C)COC(=O)CC=C[C@H]2C)cc1`, the composite z-score is -0.305.

`C=CC[C@@H]1C=C[C@H](ON=C2c3cc(OC)ccc3O[C@H](c3cccc(OC)c3)[C@H]2O)[C@@H](CO)O1` came in with a composite z-score of 0.352.

`C=CCC(OC(C)=O)[C@@H]1[C@@H](N(Cc2cc3ccccc3o2)C(=O)Cc2ccc(F)cc2)c2cc(OCCCO)ccc2N1C(=O)Cc1ccc(OC)cc1` (stereo not given in full) came in with a composite z-score of 0.0188.

`CCOC(=O)[C@H](CC(C)C)NC(=O)CCC1CC(OC(=O)NCCc2ccc(F)cc2)CC2(CCCC(COC(=O)NCc3ccccc3)O2)O1` (stereo not given in full): the composite z-score came out at 0.538.

Compound `O=C1[C@H]2[C@H]3[C@H](O)[C@H](O)CC(=NOC[C@@H](O)COCc4ccco4)[C@H]3CC[C@H]2C(=O)N1Cc1ccc2c(c1)OCO2` showed a composite z-score of -0.447.

On to `CC(CCC(=O)OC[C@H]1O[C@H](C#Cc2ccccc2)C=C[C@@H]1Oc1ccc(C)cc1)=NOC[C@@H](O)[C@H]1O[C@@H]2OC(C)(C)O[C@@H]2[C@H]1O`, for which the composite z-score was -0.38.

`CC(C)(C)N1CC=CC23O[C@@H]4C=CCCOC(=O)C4[C@H]2C(=O)N(CCCCCO)[C@@H]3C1=O` (stereo not given in full) came in with a composite z-score of -1.67.

In turn, `CCc1cc2c(nc1CC)CCN(CCC(C)=NO[C@@H](C)c1cc(-c3c(C)cc(C)cc3C)no1)C2` came in with a composite z-score of 0.397.

Take `CC(C)CON=C1C[C@@H](O)[C@@H](O)[C@@H]2[C@@H]3C(=O)N(Cc4ccccc4)C(=O)[C@@H]3CC[C@@H]12`: the composite z-score was -0.598.

For the compound `COCCCNC(=O)[C@@]1(C)c2ccccc2C(=O)N(Cc2ccc(OC(F)(F)F)cc2)[C@H]1c1ccc(CO)cc1`, the composite z-score is -1.75.

`O=C1C2=CC[C@H]3C(=O)N(Cc4ccc5c(c4)OCO5)C(=O)[C@H]3[C@H]2[C@H](O)[C@@H]2O[C@H]12` came in with a composite z-score of 0.459.

Turning to `COc1ccc(O[C@H]2C=C[C@@H](c3ccccc3)O[C@@H]2COC(=O)CCC(C)=NOC(C)CN2CCCCc3nc(C)c(C)cc32)cc1` (stereo not given in full), the composite z-score was -0.78.

As for `CC(CCN1CCCCc2nc(C)c(C)cc21)=NOC(C)CN1CCCCc2nc(C)c(C)cc21` (stereo not given), the composite z-score came out at 0.911.

`O=C1[C@H]2[C@H]3[C@H](O)[C@H](O)CC(=NOCc4ccccc4)[C@@H]3CC[C@H]2C(=O)N1C1CCCCC1` showed a composite z-score of -0.303.

For `COc1ccc([Si](C)(C)[C@@H]2[C@@H](CCO)O[C@]3(C(=O)N(Cc4ccc(NC(C)=O)cc4)c4ccccc43)[C@H]2C)cc1`, the composite z-score came out at 0.963.

Take `Cc1cc2c(c(=O)o1)[C@H](O)[C@H]1O[C@H]1C2=O`: the composite z-score was -0.236.

`O=C1[C@H]2[C@H]3[C@H](O)[C@H](O)CC(=NOC[C@@H](O)COCc4ccco4)[C@H]3CC[C@H]2C(=O)N1C1CCCCC1`: the composite z-score is -1.02.

With `[N-]=[N+]=Nc1ccccc1C[C@@]1(C(N)=O)N=C(c2ccc(OCCCO)cc2)O[C@@H]1c1ccccc1`, the composite z-score is -0.367.

For the compound `CCOC(=O)NN=C1C[C@@H](O)[C@@H](O)[C@@H]2[C@@H]3C(=O)N(CC)C(=O)[C@@H]3CC[C@@H]12`, the composite z-score is 0.356.

Regarding `CC(C)NC(=O)[C@@]1(c2ccc([N+](=O)[O-])cc2)CC(=O)N(CC23CC4CC(CC(C4)C2)C3)[C@@H]1c1ccc(CO)cc1I`, the composite z-score was -0.206.

Compound `COC(=O)C1(C)C=C2C(=C(c3ccccc3)C(=O)C2C)CN1` (stereo not given) displayed a composite z-score of 0.494.

In the case of `O=C1[C@H]2[C@H]3[C@H](O)[C@H](O)CC(=NO[C@@H]4O[C@H](CO)[C@@H](O)[C@H](O)[C@H]4O)[C@@H]3CC[C@H]2C(=O)N1Cc1ccccc1`, the composite z-score is -0.247.

The compound `CCOC(=O)CCN1C(=O)[C@H]2[C@H]3[C@H](O)C=CC(=O)[C@@H]3CC[C@H]2C1=O` registered a composite z-score of 0.11.

The compound `Cc1cc2c(nc1C)CCCN2CC(C)ON=C1[C@H]2CCn3c(=O)n(-c4ccccc4)c(=O)n3[C@H]2[C@H](O)[C@@H]2O[C@H]12` (stereo not given in full) registered a composite z-score of 0.342.

Compound `CCCCc1nc2c(c3c1C[C@H](C)OC3)CN(CCC(C)C)CC2` registered a composite z-score of 0.928.
